# PubChem BioAssay (EPA / NIEHS)
# Records with an inconclusive call do not appear. Calls of active or inactive are those of the source. Rule for the calls, unless noted: active = hit-call score of the fitted dose curve at least 0.9, where 1 is the maximum; inactive = score below 0.9.
# Assays:
# [1] = molecular target: Estrogen receptor (Homo sapiens) (UniProt P03372); test: CCTE_Deisenroth_AIME_384WELL_LUC_Active: CCTE's 384-well Estrogen Receptor Transactivation Assay with AIME metabolic competence (ERTA luciferase; metabolism positive), Deisenroth Lab (AID 2284030; active = hit-call score of the fitted dose curve at least 0.9, where 1 is the maximum)
# Outline: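 Readout: bioluminescent luciferase induction in VM7Luc4E2 cells 24 hour after receiving medium from a 2 h rat hepatic S9 (induced, alginate microsphere) metabolism step. Concentrations 0.002 - 200 uM; activity scaled to 17beta-estradiol positive control.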
# [2] = molecular target: Estrogen receptor (Homo sapiens) (UniProt P03372); test: CCTE_Deisenroth_AIME_384WELL_LUC_Inactive: CCTE's 384-well Estrogen Receptor Transactivation Assay without AIME metabolic competence (ERTA luciferase; metabolism negative), Deisenroth Lab (AID 2284038; active = hit-call score of the fitted dose curve at least 0.9, where 1 is the maximum;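 note: VM7Luc4E2 breast cells given medium preincubated 2 h with S9-free microspheres; hits raise estrogen receptor luciferase signal so potencies reflect agonists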)
# Outline: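 Metabolism-negative mode: chemicals (10-point, 0.002–200 uM) held 2 h with alginate-water microspheres, then conditioned medium applied to VM7Luc4E2 cells for 24 h. Luciferase induction referenced to 17beta-estradiol.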
# [3] = molecular target: Estrogen receptor (Homo sapiens) (UniProt P03372); test: CCTE_Deisenroth_AIME_384WELL_LUC_Shift: CCTE's 384-well Estrogen Receptor Transactivation Assay with AIME metabolic competence data shift (ERTA luciferase; difference in metabolism positive and negative), Deisenroth Lab (AID 2284041);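 note: shift is response with S9 minus without S9 so positive means metabolism raised ER signal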
# Outline: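 Chemicals (0.002–200 uM, 10 points) pre-incubated 2 h with alginate-encapsulated induced male Sprague Dawley rat liver S9 or S9-free, then medium applied 24 h to VM7Luc4E2 cells; luciferase. Endpoint is per-concentration difference, S9-positive minus negative.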
# [4] = molecular target: Sodium channel protein type 1 subunit alpha (Rattus norvegicus) (UniProt P04774); test: NVS_IC_rNaCh_site2: NovaScreen (NVS) Ion Channel Assay for rat Sodium Channel, Site 2 (NaCh) (AID 2283322; active = hit-call score of the fitted dose curve at least 0.9, where 1 is the maximum;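 note: hit means loss of radioligand binding signal relative to DMSO so AC50 marks displacement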)
# Outline: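 Membranes: rat forebrain. Format: competitive radioligand displacement, filter separation, scintillation readout, 1 h exposure. Primary screen in duplicate at 25 uM; actives retested in concentration series.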
# PGR (gene 5241) = PGR (gene 5241) (UniProt P06401); test: NVS_NR_hPR: NovaScreen (NVS) Nuclear Receptor Binding Assay for human Progestron Receptor (PR) (AID 2283360; active = hit-call score of the fitted dose curve at least 0.9, where 1 is the maximum;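 note: active means loss of bound radioligand signal versus DMSO baseline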)
# Outline: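 Cell-free radioligand binding using receptor protein extracted from T47D cells, read by scintillation counting 18 hours after dosing. Loss of signal relative to DMSO baseline indicates displacement; primary screen single concentration 25 uM in duplicate, actives followed in concentration series.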
# [5] = CEETOX_H295R_11DCORT_noMTC: CeeTox H295R High-throughput Steroidogenesis Assay for 11-Deoxycortisol (11DCORT), maximum tolerated concentration (MTC) filtered results only (AID 2283911); settings: actives raise or lower the signal
# Outline: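 H295R, OECD 456-based; 10 uM forskolin 48 h → compound (0.1% DMSO) 48 h → medium extracted, 11DCORT by LC-MS/MS. Gain/loss vs DMSO control, all concentrations kept regardless of MTT viability.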
# [6] = CEETOX_H295R_OHPREG_noMTC: CeeTox H295R High-throughput Steroidogenesis Assay for OH-Pregnenolone (OHPREG), maximum tolerated concentration (MTC) filtered results only (AID 2283912); settings: actives raise or lower the signal
# Outline: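 H295R cells prestimulated 48 h with 10 uM forskolin, then exposed 48 h to compound (0.1% DMSO). 17alpha-hydroxypregnenolone in medium measured by MTBE extraction and HPLC-MS/MS; bidirectional fit vs DMSO, concentrations not MTT/MTC-filtered.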
# [7] = CEETOX_H295R_OHPROG_noMTC: CeeTox H295R High-throughput Steroidogenesis Assay for OH-Progesterone (OHPROG), maximum tolerated concentration (MTC) filtered results only (AID 2283914); settings: actives raise or lower the signal
# Outline: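 H295R cells prestimulated 48 h with 10 uM forskolin, then exposed 48 h to chemical (0.1% DMSO final). 17alpha-hydroxyprogesterone in medium quantified by HPLC-MS/MS after MTBE extraction; bidirectional fitting versus DMSO, concentrations not MTC-filtered.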
# [8] = CEETOX_H295R_ANDR_noMTC: CeeTox H295R High-throughput Steroidogenesis Assay for Androstenedione (ANDR), maximum tolerated concentration (MTC) filtered results only (AID 2283915); settings: actives raise or lower the signal
# Outline: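 H295R cells, passage 10 or below, prestimulated 48 h with 10 uM forskolin, then exposed 48 h to chemical in 0.1% DMSO. Medium androstenedione extracted with MTBE, quantified by HPLC-MS/MS; concentrations not MTC-filtered; bidirectional fit versus DMSO.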
# [9] = CEETOX_H295R_CORTISOL_noMTC: CeeTox H295R High-throughput Steroidogenesis Assay for Cortisol, maximum tolerated concentration (MTC) filtered results only (AID 2283916); settings: actives raise or lower the signal
# Outline: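 H295R human adrenal cells prestimulated 48 h with 10 uM forskolin, then exposed 48 h to chemical in 0.1% DMSO; cortisol in medium quantified by HPLC-MS/MS; bidirectional fit vs DMSO baseline, concentrations not MTT-filtered for MTC.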
# [10] = CEETOX_H295R_CORTIC_noMTC: CeeTox H295R High-throughput Steroidogenesis Assay for Corticosterone (CORTIC), maximum tolerated concentration (MTC) filtered results only (AID 2283917); settings: actives raise or lower the signal
# Outline: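 H295R adrenal cells pre-stimulated 48 h with 10 uM forskolin, then exposed 48 h to chemical in 0.1% DMSO; corticosterone in medium quantified by HPLC-MS/MS, fitted bidirectionally versus DMSO without MTT-based concentration filtering.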
# [11] = CEETOX_H295R_DOC_noMTC: CeeTox H295R High-throughput Steroidogenesis Assay for DOC, maximum tolerated concentration (MTC) filtered results only (AID 2283918); settings: actives raise or lower the signal
# Outline: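 H295R cells prestimulated 48 h with 10 uM forskolin, then exposed 48 h to chemical in 0.1% DMSO. 11-Deoxycorticosterone in medium measured by MTBE extraction and HPLC-MS/MS; bidirectional fit vs DMSO, no MTC filter.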
# [12] = CEETOX_H295R_PROG_noMTC: CeeTox H295R High-throughput Steroidogenesis Assay for Progesterone (PROG), maximum tolerated concentration (MTC) filtered results only (AID 2283920); settings: actives raise or lower the signal
# Outline: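 H295R cells, prestimulated 48 h with 10 uM forskolin, exposed 48 h to chemical in 0.1% DMSO. Medium progesterone quantified by MTBE extraction and HPLC-MS/MS; bidirectional fit versus DMSO, concentrations not MTT-filtered.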
# [13] = CEETOX_H295R_TESTO_noMTC: CeeTox H295R High-throughput Steroidogenesis Assay for Testosterone (TESTO), maximum tolerated concentration (MTC) filtered results only (AID 2283924); settings: actives raise or lower the signal
# Outline: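 H295R cells prestimulated 48 h with 10 uM forskolin, then exposed 48 h to chemicals in 0.1% DMSO final. Testosterone in medium quantified by MTBE extraction and HPLC-MS/MS; bidirectional fit versus DMSO, concentrations […] filtered by MTT-based maximum tolerated concentration.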
# [14] = molecular target: D(1A) dopamine receptor (Homo sapiens) (UniProt P21728); test: NVS_GPCR_hDRD1: NovaScreen (NVS) G Protein-Coupled Receptor Assay for human Dopamine Receptor D1 (DRD1) (AID 2283269; active = hit-call score of the fitted dose curve at least 0.9, where 1 is the maximum)
# Outline: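 Cell-free radioligand binding to human DRD1 from HEK293 membranes, read 1 h after dosing by filter-based scintillation counting. Loss of signal versus DMSO baseline marks displacement. Primary screen at 25 uM single concentration in duplicate; actives followed up in concentration series.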
# [15] = molecular target: human Caspase 5 (CASP5), CASP5 (gene 838) (UniProt P51878); test: NVS_ENZ_hCASP5: NovaScreen (NVS) Enzymatic Assay for human Caspase 5 (CASP5) (AID 2283137; active = hit-call score of the fitted dose curve at least 0.9, where 1 is the maximum)
# Outline: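 Recombinant human caspase 5 expressed in E. coli, fluorogenic substrate, fluorescence read 2 h after dosing. Single-point 25 uM duplicate screen, then concentration-response to maximum 50 uM for actives; DMSO baseline.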
# [16] = molecular target: human Dual Specificity Protein Phosphatase 3 (DUSP3), DUSP3 (gene 1845) (UniProt P51452); test: NVS_ENZ_hDUSP3: NovaScreen (NVS) Enzymatic Assay for human Dual Specificity Protein Phosphatase 3 (DUSP3) (AID 2283152; active = hit-call score of the fitted dose curve at least 0.9, where 1 is the maximum;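 note: phosphatase activity of recombinant human DUSP3 on a fluorogenic substrate without cells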)
# Outline: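 Cell-free assay with recombinant human DUSP3 and fluorogenic substrate, read by fluorescence intensity. Primary screen ran duplicate at 25 uM; actives followed up in concentration series; loss of signal versus DMSO scored.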
# [17] = molecular target: human Esterase Plasma (ES), BCHE (gene 590) (UniProt P06276); test: NVS_ENZ_hES: NovaScreen (NVS) Enzymatic Assay for human Esterase Plasma (ES) (AID 2283157; active = hit-call score of the fitted dose curve at least 0.9, where 1 is the maximum)
# Outline: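 Esterase from human plasma, cell-free, colorimetric absorbance read 0.25 h after dosing. Screened at 25 uM in duplicate, with threshold-passing chemicals run in concentration-response up to 50 uM; loss of signal fitted versus DMSO.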
# [18] = molecular target: human Thromboxane A2 Receptor (TXA2), TBXA2R (gene 6915) (UniProt P21731); test: NVS_GPCR_hTXA2: NovaScreen (NVS) G Protein-Coupled Receptor Assay for human Thromboxane A2 Receptor (TXA2) (AID 2283282; active = hit-call score of the fitted dose curve at least 0.9, where 1 is the maximum;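 note: actives reduce bound radioligand signal relative to DMSO baseline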)
# Outline: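 Filter scintillation counting of bound radioligand, human platelet protein, 1 h exposure. Single-concentration duplicates (25 uM) first, concentration-response follow-up for actives. Binding loss scored against DMSO baseline.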
# [19] = molecular target: sheep Cyclooxygenase-1 (Cox1), PTGS1 (gene 443551) (UniProt P05979); test: NVS_ENZ_oCOX1: NovaScreen (NVS) Enzymatic Assay for sheep Cyclooxygenase-1 (Cox1) (AID 2283239; active = hit-call score of the fitted dose curve at least 0.9, where 1 is the maximum;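 note: actives reduce cyclooxygenase activity so potencies are for inhibitors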)
# Outline: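 Ovine seminal vesicle extract; absorbance (colorimetric) enzyme read-out at 0.66 h post-dose. Primary: single conc 25 uM, duplicate. Follow-up: concentration series on actives. Activity = signal loss vs DMSO baseline.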
# Chain of Estrogen receptor (Homo sapiens) (P03372 whole entry, looked up): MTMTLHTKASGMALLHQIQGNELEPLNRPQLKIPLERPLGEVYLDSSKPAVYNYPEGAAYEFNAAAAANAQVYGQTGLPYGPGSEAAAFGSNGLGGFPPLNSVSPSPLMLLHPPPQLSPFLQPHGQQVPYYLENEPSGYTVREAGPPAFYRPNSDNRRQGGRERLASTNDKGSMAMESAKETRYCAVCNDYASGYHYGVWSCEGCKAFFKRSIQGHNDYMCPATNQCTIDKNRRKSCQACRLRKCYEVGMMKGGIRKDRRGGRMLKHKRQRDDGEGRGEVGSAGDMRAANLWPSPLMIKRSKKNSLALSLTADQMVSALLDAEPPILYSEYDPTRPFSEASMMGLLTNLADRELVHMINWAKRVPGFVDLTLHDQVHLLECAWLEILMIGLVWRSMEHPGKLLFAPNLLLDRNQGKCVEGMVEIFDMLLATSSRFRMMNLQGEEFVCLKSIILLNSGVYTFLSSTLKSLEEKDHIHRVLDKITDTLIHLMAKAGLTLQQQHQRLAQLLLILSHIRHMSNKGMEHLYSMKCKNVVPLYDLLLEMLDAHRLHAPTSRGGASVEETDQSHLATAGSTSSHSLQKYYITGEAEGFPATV
# Chain of human Thromboxane A2 Receptor (TXA2), TBXA2R (gene 6915) (P21731 whole entry, looked up): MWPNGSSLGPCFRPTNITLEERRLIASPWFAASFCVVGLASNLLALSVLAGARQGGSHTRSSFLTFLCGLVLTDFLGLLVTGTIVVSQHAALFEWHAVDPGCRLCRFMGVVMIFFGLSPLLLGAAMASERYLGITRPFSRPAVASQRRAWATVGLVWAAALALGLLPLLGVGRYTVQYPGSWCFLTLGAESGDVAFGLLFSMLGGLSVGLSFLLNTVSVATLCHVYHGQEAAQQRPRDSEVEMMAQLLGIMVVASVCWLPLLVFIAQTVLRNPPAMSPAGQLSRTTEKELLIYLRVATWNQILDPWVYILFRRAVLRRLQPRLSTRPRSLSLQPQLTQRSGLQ
# Chain of human Dual Specificity Protein Phosphatase 3 (DUSP3), DUSP3 (gene 1845) (P51452 whole entry, looked up): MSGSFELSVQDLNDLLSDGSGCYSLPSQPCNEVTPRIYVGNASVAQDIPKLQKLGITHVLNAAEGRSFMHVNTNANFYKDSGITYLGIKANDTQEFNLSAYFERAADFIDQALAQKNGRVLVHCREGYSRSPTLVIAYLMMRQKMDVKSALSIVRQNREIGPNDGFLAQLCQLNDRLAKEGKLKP
# Chain of D(1A) dopamine receptor (Homo sapiens) (P21728 whole entry, looked up): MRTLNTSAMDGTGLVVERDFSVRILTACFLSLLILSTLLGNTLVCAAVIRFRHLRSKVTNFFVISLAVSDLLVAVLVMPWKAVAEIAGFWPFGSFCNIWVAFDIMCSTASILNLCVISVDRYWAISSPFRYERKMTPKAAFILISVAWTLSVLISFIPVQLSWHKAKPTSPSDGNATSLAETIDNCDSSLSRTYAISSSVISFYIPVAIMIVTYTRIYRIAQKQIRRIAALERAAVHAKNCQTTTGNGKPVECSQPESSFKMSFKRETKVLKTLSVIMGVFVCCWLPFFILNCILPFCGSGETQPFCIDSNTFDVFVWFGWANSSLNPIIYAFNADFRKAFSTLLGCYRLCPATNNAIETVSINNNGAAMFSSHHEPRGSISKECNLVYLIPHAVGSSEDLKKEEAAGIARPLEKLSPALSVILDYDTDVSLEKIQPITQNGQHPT
# Chain of human Esterase Plasma (ES), BCHE (gene 590) (P06276 whole entry, looked up): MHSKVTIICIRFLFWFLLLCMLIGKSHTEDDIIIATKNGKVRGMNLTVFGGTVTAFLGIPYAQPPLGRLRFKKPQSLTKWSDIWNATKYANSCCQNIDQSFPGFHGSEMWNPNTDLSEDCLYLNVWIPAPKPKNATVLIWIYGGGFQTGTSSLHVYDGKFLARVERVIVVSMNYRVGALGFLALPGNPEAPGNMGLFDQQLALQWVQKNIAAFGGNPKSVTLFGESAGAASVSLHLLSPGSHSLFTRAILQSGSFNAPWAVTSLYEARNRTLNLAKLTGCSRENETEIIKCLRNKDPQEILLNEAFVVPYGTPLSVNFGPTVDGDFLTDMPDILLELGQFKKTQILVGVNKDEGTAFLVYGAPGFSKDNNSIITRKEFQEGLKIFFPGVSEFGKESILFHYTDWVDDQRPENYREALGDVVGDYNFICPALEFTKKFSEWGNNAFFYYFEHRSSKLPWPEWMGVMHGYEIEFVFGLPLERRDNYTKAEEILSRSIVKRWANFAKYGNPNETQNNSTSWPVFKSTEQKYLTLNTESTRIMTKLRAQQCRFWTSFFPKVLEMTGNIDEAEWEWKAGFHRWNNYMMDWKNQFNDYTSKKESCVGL
# Chain of sheep Cyclooxygenase-1 (Cox1), PTGS1 (gene 443551) (P05979 whole entry, looked up): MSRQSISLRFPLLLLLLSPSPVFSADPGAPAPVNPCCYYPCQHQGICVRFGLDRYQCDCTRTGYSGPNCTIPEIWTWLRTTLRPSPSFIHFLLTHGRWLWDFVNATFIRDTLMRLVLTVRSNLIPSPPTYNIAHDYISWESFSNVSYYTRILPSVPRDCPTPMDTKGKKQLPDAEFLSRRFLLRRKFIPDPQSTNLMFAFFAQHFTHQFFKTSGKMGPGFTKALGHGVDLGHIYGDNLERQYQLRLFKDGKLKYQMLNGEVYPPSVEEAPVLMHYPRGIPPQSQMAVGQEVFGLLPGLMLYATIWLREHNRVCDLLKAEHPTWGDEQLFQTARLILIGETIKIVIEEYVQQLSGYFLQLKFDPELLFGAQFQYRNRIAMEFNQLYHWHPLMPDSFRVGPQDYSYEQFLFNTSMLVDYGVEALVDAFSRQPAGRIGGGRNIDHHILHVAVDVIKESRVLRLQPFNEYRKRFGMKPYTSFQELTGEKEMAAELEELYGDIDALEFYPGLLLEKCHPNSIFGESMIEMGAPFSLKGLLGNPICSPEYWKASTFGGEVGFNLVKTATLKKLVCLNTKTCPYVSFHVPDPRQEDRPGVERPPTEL
# Chain of PGR (gene 5241) (P06401 whole entry, looked up): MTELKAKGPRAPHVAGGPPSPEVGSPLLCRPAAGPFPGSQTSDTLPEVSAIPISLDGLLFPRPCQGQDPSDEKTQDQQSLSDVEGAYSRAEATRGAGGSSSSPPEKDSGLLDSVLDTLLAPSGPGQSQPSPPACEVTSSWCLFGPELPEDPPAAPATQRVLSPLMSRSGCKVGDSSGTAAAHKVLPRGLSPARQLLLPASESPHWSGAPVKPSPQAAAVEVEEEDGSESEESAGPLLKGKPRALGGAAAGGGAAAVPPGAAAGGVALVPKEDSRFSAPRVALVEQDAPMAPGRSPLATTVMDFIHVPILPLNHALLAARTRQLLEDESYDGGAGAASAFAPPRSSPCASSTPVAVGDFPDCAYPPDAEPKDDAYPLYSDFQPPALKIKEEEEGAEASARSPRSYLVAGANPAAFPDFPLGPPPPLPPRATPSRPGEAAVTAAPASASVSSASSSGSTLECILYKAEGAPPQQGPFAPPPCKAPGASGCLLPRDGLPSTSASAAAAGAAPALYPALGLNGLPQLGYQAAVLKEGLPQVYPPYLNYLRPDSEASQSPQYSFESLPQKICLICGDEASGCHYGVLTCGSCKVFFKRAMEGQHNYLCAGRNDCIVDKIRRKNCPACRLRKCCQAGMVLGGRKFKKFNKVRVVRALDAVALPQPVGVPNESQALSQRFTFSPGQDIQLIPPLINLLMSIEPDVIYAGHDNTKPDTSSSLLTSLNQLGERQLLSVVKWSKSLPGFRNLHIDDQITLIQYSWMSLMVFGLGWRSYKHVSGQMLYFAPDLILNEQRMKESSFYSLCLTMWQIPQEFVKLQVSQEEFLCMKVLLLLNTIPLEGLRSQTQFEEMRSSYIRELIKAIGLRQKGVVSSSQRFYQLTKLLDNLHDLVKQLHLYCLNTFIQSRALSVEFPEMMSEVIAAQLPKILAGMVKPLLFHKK
# Chain of human Caspase 5 (CASP5), CASP5 (gene 838) (P51878 whole entry, looked up): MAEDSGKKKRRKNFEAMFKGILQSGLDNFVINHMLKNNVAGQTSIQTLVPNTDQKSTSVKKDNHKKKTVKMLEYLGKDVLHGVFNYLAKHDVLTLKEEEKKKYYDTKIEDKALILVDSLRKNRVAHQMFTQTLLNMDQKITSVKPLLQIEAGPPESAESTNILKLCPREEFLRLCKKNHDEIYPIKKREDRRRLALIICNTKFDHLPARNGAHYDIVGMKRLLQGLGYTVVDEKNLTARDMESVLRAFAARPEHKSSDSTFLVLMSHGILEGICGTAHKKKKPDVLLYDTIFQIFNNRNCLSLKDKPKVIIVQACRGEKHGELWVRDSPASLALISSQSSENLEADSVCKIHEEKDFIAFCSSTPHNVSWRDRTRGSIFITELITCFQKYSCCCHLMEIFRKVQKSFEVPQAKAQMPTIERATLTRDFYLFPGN
smiles,measurement,setting,value
Cc1cc(C)c(C2=C(OC(=O)CC(C)(C)C)C3(CCCC3)OC2=O)c(C)c1,outcome,[1],inactive
same,outcome,[2],inactive
same,outcome,[3],inactive
C[C@]12CC[C@H](O)C[C@H]1CC[C@@H]1[C@@H]2C[C@@H](O)[C@]2(C)[C@@H](C3=CC(=O)OC3)CC[C@]12O,outcome,[4],inactive
same,outcome,PGR (gene 5241),inactive
same,AC50,[5],5.79 µM (active)
same,AC50,[6],1.28 µM (active)
same,AC50,[7],5.47 µM (active)
same,AC50,[8],5.44 µM (active)
same,AC50,[9],4.34 µM (active)
same,AC50,[10],3.91 µM (active)
same,AC50,[11],10.8 µM (active)
same,AC50,[12],10.7 µM (active)
same,AC50,[13],4.25 µM (active)
O=[N+]([O-])C=Cc1ccccc1,AC50,[14],8.25 µM (active)
CC1OC(C)OC(C)O1 (stereo not given),outcome,[15],inactive
same,outcome,[16],inactive
same,outcome,[17],inactive
same,outcome,[18],inactive
c1ccc(Nc2ccc3ccccc3c2)cc1,outcome,[19],inactive
